Growth data for eight molecules are collected here from PubChem BioAssay (NCI).

Holding throughout (test): NCI-60 one-dose screen, 48 h (100 = growth as untreated, 0 = no growth, -100 = all killed)
Common to all, as to details: 10 µM unless noted

Test [1] concerns SR leukemia.
The test system of test [2] is RPMI-8226 leukemia.
Test [3] deals with OVCAR-8 ovarian.
Test [4] deals with OVCAR-5 ovarian.
Test [5] has as its system OVCAR-4 ovarian.
Test [6] has as its system SK-OV-3 ovarian.
The test system of test [7] is IGROV1 ovarian.
For test [8], the system named is OVCAR-3 ovarian.
The subject of test [9] is HS 578T breast.
The test system of test [10] is NCI/ADR-RES ovarian.
Test [11] deals with T-47D breast.
Test [12] has as its system BT-549 breast.
The subject of test [13] is MDA-MB-435 melanoma.
For test [14], the system named is SW-620 colon.
For test [15], the system named is HCT-116 colon.
The subject of test [16] is HCC-2998 colon.
Test [17] concerns KM12 colon.
The test system of test [18] is MDA-MB-468 breast.
For test [19], the system named is MCF7 breast.

This is part of a sample that, as a whole, favours compounds with a hit. Of some 83,000 tested, about 20% had one in any assay.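 48-hour exposure, single concentration, 96-well plates; percent growth endpoint where 0 means no net growth. Active: below 10.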 A number with no mark means an inactive call. Active and inactive are the calls of the source.

On to `Cn1cc(-c2cc(N)n3nc(-c4cn(C)c5ncc(Br)cc45)cc3n2)c2cc(Br)cnc21`, for which the growth in test [1] is -35.1% (active); in test [2] it was 5.51% (active); in test [3], 14.6%; in test [4] it was 70%; in test [5], -47.3% (active); in test [6], 104%. In addition, the growth was 43.5% in [7]; -68% (active) in [8]; 55.1% in [9]; 14.9% in [10]; -4.13% (active) in test [11]; 34.8% in test [12]. Also, the growth in [13] was -37.8% (active); in test [14], -68.6% (active); in [15], -76.3% (active); in test [16], -38.3% (active); in [17] it was -3.78% (active); in test [18], -84.2% (active).

With `C=C1CC[C@@H]2[C@]3(C)COC(c4cn[nH]c4-c4ccc(F)cc4)O[C@@H]3CC[C@@]2(C)[C@@H]1C/C=C1/C(=O)OCC1O` (stereo not given in full), the growth is 9.73% (active) in test [1]; 0.899% (active) in test [2]; 1.2% (active) in [3]; -42.2% (active) in test [4]; 32.9% in test [5]; 46.6% in test [6]. The growth in test [7] is -31.1% (active); in [8], -68.6% (active); in test [9] it was 44.8%; in test [10], -45.6% (active); in [11], 11.6%; in test [12], -93.4% (active). The growth is -62.2% (active) in test [13]; -60.7% (active) in [14]; -88.9% (active) in test [15]; -95.3% (active) in test [16]; -44.3% (active) in test [17]; -82.4% (active) in test [18].

For `CCCCSc1nc(Nc2ccc(S(N)(=O)=O)cc2)c(C#N)c(-c2ccc(Cl)cc2)n1`, the growth was 19.4% in test [1]; 52.7% in test [2]; -2.51% (active) in test [3]; 51.5% in test [4]; 2.66% (active) in [5]; 30.4% in test [6]. For the same molecule, the growth is 37.5% in [7]; 54.1% in test [8]; 64.8% in test [9]; 16.4% in [10]; 75.5% in [11]; 96.1% in [12]. Further, the growth in test [13] was 56.2%; in test [14] it was 37.3%; in [15] it was 1.12% (active); in [16], 64%; in [17], 74.7%.

As to `CCCCSc1nc(NCCc2c[nH]c3ccccc23)c(C#N)c(-c2ccccc2)n1`, the growth was 2.16% (active) in test [1]; 14.1% in test [2]; 49.2% in test [3]; 82.7% in test [4]; 62.2% in [5]; 76.6% in test [6]. Further, the growth in [7] was 96%; in test [8], 55.9%; in [9] it was 39.6%; in [10], 22.9%; in [11] it was -0.0859% (active); in test [12], 70.2%. Moreover, the growth in test [13] was 49.2%; in test [14], 4.59% (active); in test [19], 3.23% (active); in test [15], 4.22% (active); in [16], 16.3%; in test [17], 7.79% (active). The growth in test [18] was 3.04% (active).

For the molecule `CC12CC[C@@H]3[C@]4(C)COC(c5cn[nH]c5-c5cccc(Br)c5)O[C@@H]4CC[C@@]3(C)[C@@H]1CC(C1=CCOC1=O)O2` (stereo not given in full), the growth in test [1] was 28%; in test [2], 13.2%; in [3] it was 31%; in test [4], 76.8%; in test [5], 25.4%; in test [6], 53.8%. Also, the growth in test [7] is 48.7%; in [8], 40.6%; in [9], 51.5%; in test [10] it was 25.3%; in test [11] it was 17.7%; in [12], -3.03% (active). Also, the growth in test [13] is 36.1%; in test [14] it was 48.5%; in [15] it was 15.3%; in [16], 35.6%; in test [17], 13.5%; in [18] it was 17.4%.

As for `CCN(CC)c1ccnc(CNCCSC(c2ccccc2)(c2ccccc2)c2ccc(C)cc2)c1`, the growth was -60.8% (active) in test [1]; -42% (active) in test [2]; -90.3% (active) in [3]; -70.6% (active) in test [4]; -21% (active) in test [5]; -87.4% (active) in test [6]. Also, the growth was -30.9% (active) in test [7]; -88.4% (active) in test [8]; -49.3% (active) in [9]; -84.3% (active) in [10]; -67.8% (active) in [11]; -91.9% (active) in test [12]. The growth was -90.6% (active) in test [13]; -72.2% (active) in test [14]; -82.4% (active) in test [19]; -88.2% (active) in test [15]; -96.4% (active) in [16]; -83.9% (active) in [17]. The growth in test [18] was -92.3% (active).

Take `COc1ccc(/C=C/c2nc3ccccc3c(=O)n2CC(=O)Nc2ccc(OC)cc2)cc1`: the growth was 79.5% in test [1]; 76.4% in test [2]; 59.1% in test [3]; 95.6% in test [4]; 9.1% (active) in test [5]; 79.3% in [6]. Further, the growth in test [7] is 94.2%; in [8] it was 62.5%; in [9] it was 56.2%; in test [10] it was 75.7%; in test [11], 66.4%; in test [12] it was 72.5%. In addition, the growth in test [13] was 96.4%; in [14] it was 84.4%; in [15], 32.1%; in test [16] it was 95.6%; in [17], 79.6%; in test [18], 91.1%.

With `COc1ccc(N2N=C(c3ccc4c(c3)OCO4)CC2c2cccc(NC(=O)CCNS(=O)(=O)c3ccc(Cl)cc3)c2)cc1` (stereo not given), the growth is 3.71% (active) in [1]; 23.2% in test [2]; 49.1% in test [3]; 68.4% in test [4]; 51.6% in test [5]; 46.1% in test [6]. For the same molecule, the growth was 61.1% in [7]; 61.8% in [8]; 13.4% in test [9]; 71.3% in test [10]; 28.9% in test [11]; 34.5% in test [12]. Also, the growth in [14] was 55.8%; in test [19], 8.85% (active); in test [15], 26.9%; in test [16], 8.63% (active); in [17], 21.2%; in [18], 10.1%.
